# In article PMC7862700, “An all-to-all approach to the identification of sequence-specific readers for epigenetic DNA modifications on cytosine”:
# Tests used:
# Experiment in all cases: DAPPL (digital affinity profiling via proximity ligation, sequencing); 10 mM Tris-HCl pH 7.5, 50 mM NaCl, 1 mM DTT, 4% glycerol, room temperature, 30 min; GST-TFs on glutathione beads, 16-mer random dsDNA library, 0.1% formaldehyde crosslink after washing; high values mean tight binding
# [1] = target: T1, FLI1 (Homo sapiens, UniProt Q01543 1-452); settings: protein: recombinant; tags: N-terminal GST; dsDNA, one strand shown
# T1 sequence: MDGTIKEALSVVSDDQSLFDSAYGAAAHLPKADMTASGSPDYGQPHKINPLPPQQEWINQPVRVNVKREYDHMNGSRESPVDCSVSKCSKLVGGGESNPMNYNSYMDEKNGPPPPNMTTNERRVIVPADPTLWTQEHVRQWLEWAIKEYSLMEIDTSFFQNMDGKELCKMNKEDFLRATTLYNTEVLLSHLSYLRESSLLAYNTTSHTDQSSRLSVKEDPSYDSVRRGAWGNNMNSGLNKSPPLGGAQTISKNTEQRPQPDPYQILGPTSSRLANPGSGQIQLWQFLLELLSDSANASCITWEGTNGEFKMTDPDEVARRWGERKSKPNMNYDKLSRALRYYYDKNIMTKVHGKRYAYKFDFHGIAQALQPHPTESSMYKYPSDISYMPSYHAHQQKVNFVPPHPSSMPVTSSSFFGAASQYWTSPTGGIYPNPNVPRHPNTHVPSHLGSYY
# Summary of the method: (§1)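 Pools of DNA-barcoded human transcription factors, expressed in yeast as GST fusions on glutathione beads and combined with a tag-only sample, were incubated with 200 nmole of a 16-mer random double-stranded DNA library. Incubation took 30 min at room temperature in Tris/NaCl/DTT/glycerol buffer and was followed by washing, 0.1% formaldehyde crosslinking, proximity ligation (BsaI/T4 ligase, 1 h, 37 °C), PCR amplification and sequencing on an Illumina NextSeq500. Binding signal is the ratio of a hexamer's read frequency for a factor to its frequency for the tag-only sample.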
# [2] = target: T2, ELK1 (Homo sapiens, UniProt P19419 1-428); settings: protein: recombinant; tags: N-terminal GST; dsDNA, one strand shown
# T2 sequence: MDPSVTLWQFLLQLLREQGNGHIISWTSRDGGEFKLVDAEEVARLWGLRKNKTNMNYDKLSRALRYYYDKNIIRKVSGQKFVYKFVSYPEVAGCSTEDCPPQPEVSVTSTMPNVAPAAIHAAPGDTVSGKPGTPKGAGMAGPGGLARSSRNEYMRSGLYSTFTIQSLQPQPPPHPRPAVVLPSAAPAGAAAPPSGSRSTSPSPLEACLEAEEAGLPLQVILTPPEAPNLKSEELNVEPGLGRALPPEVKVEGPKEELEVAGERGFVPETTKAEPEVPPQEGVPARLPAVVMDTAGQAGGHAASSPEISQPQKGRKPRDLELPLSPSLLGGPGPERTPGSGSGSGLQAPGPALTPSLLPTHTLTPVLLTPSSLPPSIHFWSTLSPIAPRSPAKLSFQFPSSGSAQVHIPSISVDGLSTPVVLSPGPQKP
# Summary of the method: as §1
# [3] = target: T3, GABPA (Homo sapiens, UniProt Q06546 1-454); settings: protein: recombinant; tags: N-terminal GST; dsDNA, one strand shown
# T3 sequence: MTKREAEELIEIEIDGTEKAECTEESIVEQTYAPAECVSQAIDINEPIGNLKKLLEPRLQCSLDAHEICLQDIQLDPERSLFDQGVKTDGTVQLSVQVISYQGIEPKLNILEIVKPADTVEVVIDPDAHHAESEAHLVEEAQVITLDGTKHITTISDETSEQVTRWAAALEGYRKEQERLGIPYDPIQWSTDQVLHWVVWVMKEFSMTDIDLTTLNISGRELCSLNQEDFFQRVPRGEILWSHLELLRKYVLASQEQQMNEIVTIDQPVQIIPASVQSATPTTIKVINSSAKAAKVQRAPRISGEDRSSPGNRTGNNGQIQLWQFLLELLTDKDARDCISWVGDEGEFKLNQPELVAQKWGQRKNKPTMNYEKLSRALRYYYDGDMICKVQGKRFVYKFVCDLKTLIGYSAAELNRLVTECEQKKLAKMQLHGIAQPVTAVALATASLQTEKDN
# Summary of the method: as §1
# [4] = target: T4, ERG (Homo sapiens, UniProt P11308 1-479); settings: protein: recombinant; tags: N-terminal GST; dsDNA, one strand shown
# T4 sequence: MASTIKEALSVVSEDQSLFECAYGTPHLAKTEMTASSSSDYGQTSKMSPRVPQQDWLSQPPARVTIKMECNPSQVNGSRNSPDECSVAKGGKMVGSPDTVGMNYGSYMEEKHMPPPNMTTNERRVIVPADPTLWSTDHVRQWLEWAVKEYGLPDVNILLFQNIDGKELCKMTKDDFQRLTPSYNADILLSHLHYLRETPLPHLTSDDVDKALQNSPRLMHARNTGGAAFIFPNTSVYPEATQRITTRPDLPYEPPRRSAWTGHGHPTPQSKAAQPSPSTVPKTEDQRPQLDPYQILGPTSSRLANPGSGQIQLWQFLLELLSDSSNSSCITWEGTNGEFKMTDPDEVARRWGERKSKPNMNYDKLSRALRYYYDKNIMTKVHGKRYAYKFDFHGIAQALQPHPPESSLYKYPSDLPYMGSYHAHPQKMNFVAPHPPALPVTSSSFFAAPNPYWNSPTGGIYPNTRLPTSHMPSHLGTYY
# Summary of the method: as §1
# [5] = target: ELF1 (Homo sapiens, UniProt P32519 1-619); settings: protein: recombinant; tags: N-terminal GST; dsDNA, one strand shown
# Summary of the method: as §1
# [6] = target: T5, EHF (Homo sapiens, UniProt Q9NZC4 1-300); settings: protein: recombinant; tags: N-terminal GST; dsDNA, one strand shown
# T5 sequence: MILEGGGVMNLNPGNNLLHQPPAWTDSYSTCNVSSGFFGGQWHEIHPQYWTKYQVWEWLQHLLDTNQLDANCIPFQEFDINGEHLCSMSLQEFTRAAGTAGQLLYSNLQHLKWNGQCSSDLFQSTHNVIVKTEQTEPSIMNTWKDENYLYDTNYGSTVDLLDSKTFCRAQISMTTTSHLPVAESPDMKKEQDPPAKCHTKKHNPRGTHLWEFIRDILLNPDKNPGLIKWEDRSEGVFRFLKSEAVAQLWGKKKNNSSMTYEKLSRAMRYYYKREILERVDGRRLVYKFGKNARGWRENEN
# Summary of the method: as §1
# [7] = target: SPI1 (Homo sapiens, UniProt P17947 1-270); settings: protein: recombinant; tags: N-terminal GST; dsDNA, one strand shown
# Summary of the method: as §1
# [8] = target: SPIB (Homo sapiens, UniProt Q01892 1-262); settings: protein: recombinant; tags: N-terminal GST; dsDNA, one strand shown
# Summary of the method: as §1
# [9] = target: T6, ELK3 (Homo sapiens, UniProt P41970 1-407); settings: protein: recombinant; tags: N-terminal GST; dsDNA, one strand shown
# T6 sequence: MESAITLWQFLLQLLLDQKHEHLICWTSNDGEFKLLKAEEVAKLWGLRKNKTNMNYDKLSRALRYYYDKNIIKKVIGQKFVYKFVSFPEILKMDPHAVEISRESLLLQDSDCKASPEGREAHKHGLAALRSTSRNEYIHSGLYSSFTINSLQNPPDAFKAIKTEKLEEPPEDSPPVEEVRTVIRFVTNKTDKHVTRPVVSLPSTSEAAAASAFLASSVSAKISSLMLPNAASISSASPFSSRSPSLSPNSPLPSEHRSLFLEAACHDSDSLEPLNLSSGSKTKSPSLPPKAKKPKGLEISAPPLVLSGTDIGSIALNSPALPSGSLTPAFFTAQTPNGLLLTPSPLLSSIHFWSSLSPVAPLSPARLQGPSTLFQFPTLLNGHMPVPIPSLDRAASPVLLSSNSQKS
# Summary of the method: as §1
# [10] = target: T7, FEV (Homo sapiens, UniProt Q99581 1-238); settings: protein: recombinant; tags: N-terminal GST; dsDNA, one strand shown
# T7 sequence: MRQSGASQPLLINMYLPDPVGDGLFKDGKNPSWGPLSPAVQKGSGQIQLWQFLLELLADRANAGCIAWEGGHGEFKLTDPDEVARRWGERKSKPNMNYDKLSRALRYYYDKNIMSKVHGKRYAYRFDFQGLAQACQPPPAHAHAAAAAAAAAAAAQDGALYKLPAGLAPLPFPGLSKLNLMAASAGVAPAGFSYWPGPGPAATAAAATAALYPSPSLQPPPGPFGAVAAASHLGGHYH
# Summary of the method: as §1
# [11] = target: ETV5 (Homo sapiens, UniProt P41161 1-510); settings: protein: recombinant; tags: N-terminal GST; dsDNA, one strand shown
# Summary of the method: as §1
# [12] = target: HSF1 (Homo sapiens, UniProt Q00613 1-529); settings: protein: recombinant; tags: N-terminal GST; chain copies: 3; dsDNA, one strand shown
# Summary of the method: as §1
# [13] = target: T8, SPIC (Homo sapiens, UniProt Q8N5J4 1-248); settings: protein: recombinant; tags: N-terminal GST; dsDNA, one strand shown
# T8 sequence: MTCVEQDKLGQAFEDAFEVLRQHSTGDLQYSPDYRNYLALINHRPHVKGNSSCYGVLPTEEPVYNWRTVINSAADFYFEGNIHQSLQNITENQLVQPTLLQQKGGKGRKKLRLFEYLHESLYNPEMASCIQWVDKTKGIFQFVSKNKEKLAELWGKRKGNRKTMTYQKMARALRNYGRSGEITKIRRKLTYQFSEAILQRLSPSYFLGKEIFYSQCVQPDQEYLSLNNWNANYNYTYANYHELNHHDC
# Summary of the method: as §1
# [14] = target: ELF4 (Homo sapiens, UniProt Q99607 1-663); settings: protein: recombinant; tags: N-terminal GST; dsDNA, one strand shown
# Summary of the method: as §1
# [15] = target: T9, ELK4 (Homo sapiens, UniProt P28324-2 1-405); settings: protein: recombinant; tags: N-terminal GST; dsDNA, one strand shown
# T9 sequence: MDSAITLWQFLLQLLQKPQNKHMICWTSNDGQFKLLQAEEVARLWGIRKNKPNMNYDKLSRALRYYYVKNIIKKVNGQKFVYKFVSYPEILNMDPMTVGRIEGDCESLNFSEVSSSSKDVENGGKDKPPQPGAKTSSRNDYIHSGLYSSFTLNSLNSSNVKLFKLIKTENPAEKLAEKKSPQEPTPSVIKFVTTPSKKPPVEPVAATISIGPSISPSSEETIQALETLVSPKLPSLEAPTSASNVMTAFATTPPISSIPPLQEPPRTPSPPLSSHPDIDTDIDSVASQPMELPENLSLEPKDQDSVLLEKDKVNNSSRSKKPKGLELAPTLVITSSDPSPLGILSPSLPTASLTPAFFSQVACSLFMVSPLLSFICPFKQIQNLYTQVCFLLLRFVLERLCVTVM
# Summary of the method: as §1
# [16] = target: T10, ETV2 (Homo sapiens, UniProt O00321 1-342); settings: protein: recombinant; tags: N-terminal GST; dsDNA, one strand shown
# T10 sequence: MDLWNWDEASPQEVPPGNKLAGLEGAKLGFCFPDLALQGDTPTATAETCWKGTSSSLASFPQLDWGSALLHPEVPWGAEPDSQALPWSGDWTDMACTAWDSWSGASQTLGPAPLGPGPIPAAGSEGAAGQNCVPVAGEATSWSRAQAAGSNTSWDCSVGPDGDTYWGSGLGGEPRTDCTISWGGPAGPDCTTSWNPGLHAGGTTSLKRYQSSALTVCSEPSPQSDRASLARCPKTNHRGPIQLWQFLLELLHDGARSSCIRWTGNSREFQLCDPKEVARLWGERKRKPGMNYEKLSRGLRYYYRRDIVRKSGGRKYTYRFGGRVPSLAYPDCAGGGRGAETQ
# Summary of the method: as §1
# [17] = target: T11, ELF3 (Homo sapiens, UniProt P78545 1-371); settings: protein: recombinant; tags: N-terminal GST; dsDNA, one strand shown
# T11 sequence: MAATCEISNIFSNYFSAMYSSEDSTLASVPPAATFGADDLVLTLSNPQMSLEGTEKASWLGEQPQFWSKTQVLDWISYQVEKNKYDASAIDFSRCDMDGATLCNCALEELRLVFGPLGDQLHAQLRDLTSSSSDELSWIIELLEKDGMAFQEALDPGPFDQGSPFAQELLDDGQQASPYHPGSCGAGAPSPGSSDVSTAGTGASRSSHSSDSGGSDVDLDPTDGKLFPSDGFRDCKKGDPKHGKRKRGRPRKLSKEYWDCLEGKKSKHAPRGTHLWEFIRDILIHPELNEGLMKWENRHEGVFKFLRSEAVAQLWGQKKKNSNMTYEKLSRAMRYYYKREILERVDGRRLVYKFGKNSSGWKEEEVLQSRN
# Summary of the method: as §1
# [18] = target: CRX (Homo sapiens, UniProt O43186 1-299); settings: protein: recombinant; tags: N-terminal GST; dsDNA, one strand shown
# Summary of the method: as §1
# [19] = target: ETV1 (Homo sapiens, UniProt P50549 1-477); settings: protein: recombinant; tags: N-terminal GST; dsDNA, one strand shown
# Summary of the method: as §1
# SPIB, sequence (Q01892 whole entry): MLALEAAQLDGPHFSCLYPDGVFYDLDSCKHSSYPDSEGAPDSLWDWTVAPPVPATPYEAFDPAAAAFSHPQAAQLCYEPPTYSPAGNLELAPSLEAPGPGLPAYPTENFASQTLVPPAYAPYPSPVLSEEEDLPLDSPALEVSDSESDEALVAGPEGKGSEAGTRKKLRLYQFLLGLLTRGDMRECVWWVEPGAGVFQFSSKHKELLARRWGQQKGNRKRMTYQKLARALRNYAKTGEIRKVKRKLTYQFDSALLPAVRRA
# ELF1, sequence (P32519 whole entry): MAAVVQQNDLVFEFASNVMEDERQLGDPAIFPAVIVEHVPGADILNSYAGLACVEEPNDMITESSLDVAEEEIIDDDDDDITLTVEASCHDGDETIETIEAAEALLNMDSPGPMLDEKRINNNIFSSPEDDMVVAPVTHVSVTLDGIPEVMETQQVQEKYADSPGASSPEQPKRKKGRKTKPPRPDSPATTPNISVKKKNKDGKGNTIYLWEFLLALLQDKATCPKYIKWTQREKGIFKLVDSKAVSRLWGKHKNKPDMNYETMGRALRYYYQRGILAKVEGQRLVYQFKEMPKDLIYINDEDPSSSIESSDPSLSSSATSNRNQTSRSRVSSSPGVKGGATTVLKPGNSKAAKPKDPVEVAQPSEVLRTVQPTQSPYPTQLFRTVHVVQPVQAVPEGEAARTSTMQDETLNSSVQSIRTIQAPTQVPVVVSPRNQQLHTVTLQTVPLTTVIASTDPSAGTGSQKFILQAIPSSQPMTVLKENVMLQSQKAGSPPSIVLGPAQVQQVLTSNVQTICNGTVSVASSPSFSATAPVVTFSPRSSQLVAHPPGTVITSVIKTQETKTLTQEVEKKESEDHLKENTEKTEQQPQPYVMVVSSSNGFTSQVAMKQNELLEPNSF
# CRX, sequence (O43186 whole entry): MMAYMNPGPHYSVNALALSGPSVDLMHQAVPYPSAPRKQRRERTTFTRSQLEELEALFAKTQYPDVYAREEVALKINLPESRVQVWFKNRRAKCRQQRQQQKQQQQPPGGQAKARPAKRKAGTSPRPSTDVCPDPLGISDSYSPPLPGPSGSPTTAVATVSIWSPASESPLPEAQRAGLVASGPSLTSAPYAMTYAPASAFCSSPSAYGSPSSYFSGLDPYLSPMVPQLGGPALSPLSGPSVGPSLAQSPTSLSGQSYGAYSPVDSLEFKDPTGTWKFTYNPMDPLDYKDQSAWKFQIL
# ETV1, sequence (P50549 whole entry): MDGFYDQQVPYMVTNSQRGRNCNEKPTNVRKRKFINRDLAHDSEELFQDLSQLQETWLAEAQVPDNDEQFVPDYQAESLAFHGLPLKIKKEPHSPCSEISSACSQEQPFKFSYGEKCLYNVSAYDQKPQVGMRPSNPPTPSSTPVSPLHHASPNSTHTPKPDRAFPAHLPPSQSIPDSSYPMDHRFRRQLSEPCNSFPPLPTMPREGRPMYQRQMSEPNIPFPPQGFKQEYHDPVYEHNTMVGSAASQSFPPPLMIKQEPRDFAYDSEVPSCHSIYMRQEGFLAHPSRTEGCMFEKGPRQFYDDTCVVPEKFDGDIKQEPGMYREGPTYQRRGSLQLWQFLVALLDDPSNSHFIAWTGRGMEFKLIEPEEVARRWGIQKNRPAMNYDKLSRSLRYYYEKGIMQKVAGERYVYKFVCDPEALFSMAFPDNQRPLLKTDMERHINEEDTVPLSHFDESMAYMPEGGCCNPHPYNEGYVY
# ETV5, sequence (P41161 whole entry): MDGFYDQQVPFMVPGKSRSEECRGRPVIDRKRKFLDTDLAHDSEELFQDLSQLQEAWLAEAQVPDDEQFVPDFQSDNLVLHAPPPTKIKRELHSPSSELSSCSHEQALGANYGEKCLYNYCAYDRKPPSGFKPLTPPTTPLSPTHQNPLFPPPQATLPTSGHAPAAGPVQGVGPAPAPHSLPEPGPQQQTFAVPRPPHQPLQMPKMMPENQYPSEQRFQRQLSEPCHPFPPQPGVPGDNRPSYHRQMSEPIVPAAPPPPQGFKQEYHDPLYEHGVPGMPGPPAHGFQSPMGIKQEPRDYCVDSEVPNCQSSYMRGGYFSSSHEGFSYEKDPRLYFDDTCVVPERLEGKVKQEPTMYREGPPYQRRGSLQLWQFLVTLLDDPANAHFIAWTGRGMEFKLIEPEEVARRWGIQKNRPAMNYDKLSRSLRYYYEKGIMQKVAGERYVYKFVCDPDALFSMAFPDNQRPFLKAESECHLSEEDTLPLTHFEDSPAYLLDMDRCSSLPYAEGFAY
# ELF4, sequence (Q99607 whole entry): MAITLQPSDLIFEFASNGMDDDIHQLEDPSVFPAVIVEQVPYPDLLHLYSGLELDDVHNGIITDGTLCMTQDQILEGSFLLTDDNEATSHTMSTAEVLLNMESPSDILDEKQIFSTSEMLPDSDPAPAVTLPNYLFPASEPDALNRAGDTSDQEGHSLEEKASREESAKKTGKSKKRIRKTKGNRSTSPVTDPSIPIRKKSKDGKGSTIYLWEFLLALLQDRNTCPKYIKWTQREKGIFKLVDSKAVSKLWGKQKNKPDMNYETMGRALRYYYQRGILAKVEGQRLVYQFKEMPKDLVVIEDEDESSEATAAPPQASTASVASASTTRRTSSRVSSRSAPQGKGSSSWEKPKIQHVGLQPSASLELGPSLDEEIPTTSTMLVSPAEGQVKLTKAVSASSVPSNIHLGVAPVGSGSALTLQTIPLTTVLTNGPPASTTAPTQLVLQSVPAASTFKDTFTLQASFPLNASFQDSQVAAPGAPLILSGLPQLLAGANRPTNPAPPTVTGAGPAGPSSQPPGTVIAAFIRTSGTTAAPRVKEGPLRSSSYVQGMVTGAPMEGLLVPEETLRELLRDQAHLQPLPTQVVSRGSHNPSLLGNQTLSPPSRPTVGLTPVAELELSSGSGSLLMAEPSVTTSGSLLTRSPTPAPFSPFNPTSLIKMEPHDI
# HSF1, sequence (Q00613 whole entry): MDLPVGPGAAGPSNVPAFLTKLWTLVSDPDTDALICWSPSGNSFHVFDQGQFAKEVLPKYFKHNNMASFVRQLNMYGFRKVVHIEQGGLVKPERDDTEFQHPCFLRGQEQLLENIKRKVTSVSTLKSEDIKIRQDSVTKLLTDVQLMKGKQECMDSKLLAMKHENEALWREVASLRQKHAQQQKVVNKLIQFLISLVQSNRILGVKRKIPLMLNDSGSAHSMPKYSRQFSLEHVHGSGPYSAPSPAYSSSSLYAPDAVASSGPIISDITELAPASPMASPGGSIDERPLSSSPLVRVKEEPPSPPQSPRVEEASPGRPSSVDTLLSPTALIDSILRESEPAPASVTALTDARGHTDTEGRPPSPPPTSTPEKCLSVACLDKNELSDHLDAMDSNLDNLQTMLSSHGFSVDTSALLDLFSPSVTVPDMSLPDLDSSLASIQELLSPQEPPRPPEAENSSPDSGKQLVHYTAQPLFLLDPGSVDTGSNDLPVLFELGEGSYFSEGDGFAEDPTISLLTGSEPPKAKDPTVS
sequence,measurement,setting,value
ACTACC,binding signal,[1],"1.61 fold enrichment (6-mer frequency, TF over GST control)"
same,binding signal,[2],"1.72 fold enrichment (6-mer frequency, TF over GST control)"
same,binding signal,[3],"1.67 fold enrichment (6-mer frequency, TF over GST control)"
same,binding signal,[4],"1.63 fold enrichment (6-mer frequency, TF over GST control)"
same,binding signal,[5],"1.71 fold enrichment (6-mer frequency, TF over GST control)"
same,binding signal,[6],"1.51 fold enrichment (6-mer frequency, TF over GST control)"
same,binding signal,[7],"1.69 fold enrichment (6-mer frequency, TF over GST control)"
same,binding signal,[8],"1.69 fold enrichment (6-mer frequency, TF over GST control)"
same,binding signal,[9],"1.63 fold enrichment (6-mer frequency, TF over GST control)"
same,binding signal,[10],"1.55 fold enrichment (6-mer frequency, TF over GST control)"
same,binding signal,[11],"1.64 fold enrichment (6-mer frequency, TF over GST control)"
same,binding signal,[12],"1.09 fold enrichment (6-mer frequency, TF over GST control)"
same,binding signal,[13],"1.58 fold enrichment (6-mer frequency, TF over GST control)"
same,binding signal,[14],"1.66 fold enrichment (6-mer frequency, TF over GST control)"
same,binding signal,[15],"1.59 fold enrichment (6-mer frequency, TF over GST control)"
same,binding signal,[16],"1.72 fold enrichment (6-mer frequency, TF over GST control)"
same,binding signal,[17],"1.58 fold enrichment (6-mer frequency, TF over GST control)"
same,binding signal,[18],"1.1 fold enrichment (6-mer frequency, TF over GST control)"
same,binding signal,[19],"1.59 fold enrichment (6-mer frequency, TF over GST control)"
